Calls of active or inactive are those of the source.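 How the source made its calls, unless noted: active means mean inhibition above 46.68%, the untreated control wells mean plus 3 SD; inactive means the rest.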

As usually defined, the inhibition is the change of the read-out against control, counted positive when it falls.

For the first assay, the target named is Nuclear receptor coactivator 1 (Homo sapiens) (UniProt Q15788). The assay is described as follows: SRC1 coactivator transcriptional activity inhibitors, confirmation, cell-based, luminescence, quadruplicate (AID 588820).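 Further: 0% = DMSO wells and 100% = gossypol 36 µM treated wells.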 The following applies: HEK293 GAL4-SRC1 luciferase reporter, at 3.6 µM, stronger effect = higher value. Background: In a reporter assay the amount or activity of a reporter protein is the signal.
Nuclear receptor coactivator 1 (Homo sapiens), sequence (Q15788 whole entry, looked up, the tested form may be a part): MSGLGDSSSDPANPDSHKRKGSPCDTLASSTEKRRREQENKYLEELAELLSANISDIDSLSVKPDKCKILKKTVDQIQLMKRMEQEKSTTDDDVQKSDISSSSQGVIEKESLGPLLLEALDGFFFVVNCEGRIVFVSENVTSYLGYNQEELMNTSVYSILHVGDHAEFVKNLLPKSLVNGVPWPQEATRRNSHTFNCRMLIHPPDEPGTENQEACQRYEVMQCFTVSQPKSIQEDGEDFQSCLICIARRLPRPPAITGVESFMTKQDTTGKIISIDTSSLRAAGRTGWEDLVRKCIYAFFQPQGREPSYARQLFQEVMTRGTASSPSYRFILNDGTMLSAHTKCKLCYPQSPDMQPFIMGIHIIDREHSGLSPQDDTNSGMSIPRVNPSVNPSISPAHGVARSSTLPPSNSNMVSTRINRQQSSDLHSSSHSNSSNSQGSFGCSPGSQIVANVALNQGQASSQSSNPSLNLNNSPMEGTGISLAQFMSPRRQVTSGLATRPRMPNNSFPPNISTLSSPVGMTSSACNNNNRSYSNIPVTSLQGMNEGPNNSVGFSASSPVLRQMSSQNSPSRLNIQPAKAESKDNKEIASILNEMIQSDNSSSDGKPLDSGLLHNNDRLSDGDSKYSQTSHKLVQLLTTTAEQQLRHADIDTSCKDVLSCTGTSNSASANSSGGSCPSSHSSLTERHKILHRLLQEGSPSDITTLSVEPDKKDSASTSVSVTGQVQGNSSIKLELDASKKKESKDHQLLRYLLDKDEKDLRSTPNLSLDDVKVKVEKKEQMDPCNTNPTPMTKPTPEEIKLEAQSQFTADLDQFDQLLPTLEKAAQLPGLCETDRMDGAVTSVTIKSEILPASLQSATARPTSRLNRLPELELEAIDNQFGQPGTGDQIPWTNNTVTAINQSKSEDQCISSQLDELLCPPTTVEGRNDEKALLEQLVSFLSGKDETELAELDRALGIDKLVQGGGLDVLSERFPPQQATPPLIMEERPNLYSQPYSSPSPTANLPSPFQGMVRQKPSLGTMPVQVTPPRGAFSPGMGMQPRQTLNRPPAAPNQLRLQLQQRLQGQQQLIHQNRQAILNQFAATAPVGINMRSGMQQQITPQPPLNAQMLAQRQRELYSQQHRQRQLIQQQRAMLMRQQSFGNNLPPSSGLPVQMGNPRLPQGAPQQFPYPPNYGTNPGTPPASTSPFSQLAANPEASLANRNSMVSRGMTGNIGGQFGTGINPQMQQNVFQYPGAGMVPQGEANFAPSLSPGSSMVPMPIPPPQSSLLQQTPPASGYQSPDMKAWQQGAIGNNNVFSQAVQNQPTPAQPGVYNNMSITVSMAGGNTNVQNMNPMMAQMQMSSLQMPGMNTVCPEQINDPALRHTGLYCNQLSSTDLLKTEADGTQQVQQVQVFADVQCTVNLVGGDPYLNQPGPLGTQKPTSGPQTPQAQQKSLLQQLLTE
For the compound `CSc1ccc(CN2CCN(Cc3ccc([N+](=O)[O-])cc3)CC2)cc1`, the inhibition was -10.7% (inactive).
Consider `Cc1c(C(=O)N2CCN(Cc3ccc4c(c3)OCO4)CC2)sc2ncnc(N3CCN(c4ccccc4)CC3)c12`, for which the inhibition was 11.3% (inactive).
The same measure, in the same setting: to `CCCCCCCCNc1ncnc2[nH]ncc12` belongs -9.61% (inactive).
Still for that read-out and setting: the figure for `CC1Sc2n(c3ccccc3[n+]2C)N=C1c1ccccc1` (stereo not given) is -6.75% (inactive); for `COc1ccc(Cl)cc1NC(=O)Nc1ccccc1C(N)=O` it is 9.1% (inactive).
The same measure, in the same setting: the figure for `Cc1nn(CC(=O)N2CCN(c3cccc(C(F)(F)F)c3)CC2)c(=O)c2cccn12` is 23.4% (inactive).
Turning to `CO/N=C/C(c1ccc(Cl)nc1)S(=O)(=O)c1ccccc1` (stereo not given), the inhibition is -12.5% (inactive).
The same measure, in the same setting: the figure for `CCCCCOc1ccc(/C=C/c2c([N+](=O)[O-])c(=O)n(C)c(=O)n2C)cc1` is 23.6% (inactive).
On the same count and under the same terms, to `CC(Oc1ccccc1)C(=O)N1CCC2(CC1)CC(=O)c1ccccc1O2` (stereo not given) belongs 5.89% (inactive).
As for `COc1cccc(N2CC(NS(=O)(=O)c3cccnc3)CC2=O)c1` (stereo not given), the inhibition is -40.7% (inactive).
On to `CCOC(=O)N1CCC(Nc2ncnc3c2cnn3-c2ccc(C)cc2C)CC1`, for which the inhibition was -5.68% (inactive).
The same measure, in the same setting: to `O=C(CSc1ccccc1)Nc1nnc(-c2ccco2)o1` belongs 1.78% (inactive).
Still for that read-out and setting: to `O=C(CSC1=NS(=O)(=O)c2cc(Cl)ccc2N1)Nc1ccccc1C(F)(F)F` belongs -22.4% (inactive); to `COc1ccc2sc3c(=O)[nH]c4ccccc4c3c2c1`, 55% (active); to `c1ccc(Cc2nnc3sc(-c4ccncc4)nn23)cc1`, 5.92% (inactive).
Same read-out and setting: to `CCOc1cccc2cc(C(=O)N3CC(C)OC(C)C3)c(=O)oc12` (stereo not given) belongs -9.95% (inactive); to `CC(=O)c1c(C)[nH]c(C(=O)COc2ccc3ccc(=O)oc3c2)c1C`, -13.5% (inactive); to `CC(C)(C)c1ccc(-c2cc(-c3ccccc3O)[nH]n2)cc1`, -42.5% (inactive).
Take `CC(=O)NCCOc1nc(N(C)C)nc(N(C)C)n1`: the inhibition is -4.35% (inactive).
Same read-out and setting: to `CCNc1nc(NCC)n2c(SCC(=O)Nc3ccccc3C(F)(F)F)nnc2n1` belongs -4.19% (inactive).
For the compound `CC(CNC(=O)c1cc(COc2ccc3ncccc3c2)on1)c1ccccc1` (stereo not given), the inhibition is -0.59% (inactive).
The same measure, in the same setting: the figure for `CC1=C(C(=O)Nc2ccccc2C(=O)NCc2ccccc2)SCCO1` is -7.53% (inactive); for `COC(=O)C(C)Sc1nc(NCc2ccccc2)nc(N(C)C)n1` (stereo not given) it is -11.2% (inactive).
Take `CC1CCN(C(=O)Cn2c3ccc(F)cc3c3nc4n(c(=O)c32)CCCS4)CC1`: the inhibition is 4.67% (inactive).
On the same count and under the same terms, to `Cc1cc(=O)oc2cc(OCc3ccc(C(=O)N4CCN(c5ccc([N+](=O)[O-])cc5)CC4)cc3)ccc12` belongs 10.5% (inactive).
Same read-out and setting: the figure for `O=C1NC[C@H](c2ccccc2)OC(=O)[C@@H](Cc2ccc(F)cc2)C/C=C\C[C@H]1CC(=O)N(CCO)Cc1ccccc1` is -35% (inactive); for `COc1ccc(CCN2C(=O)C3C4C=CC(C3C2=O)C2C(=O)N(CCc3ccc(OC)c(OC)c3)C(=O)C42)cc1OC` (stereo not given) it is -5.96% (inactive).
On the same count and under the same terms, to `CCOC(=O)c1c(CN(CC)CC)n(C)c2cc(Br)c(O)cc12` belongs 6.72% (inactive); to `Cc1cc(OC(C)C(=O)Nc2ccncc2)ccc1Cl` (stereo not given), -0.51% (inactive).
For `Cc1ccn(CC(=O)N/N=C/c2cc([N+](=O)[O-])ccc2O)n1`, the inhibition was 7.62% (inactive).
Still for that read-out and setting: the figure for `O=C(CS(=O)c1ccc(F)cc1)N1CCOCC1` (stereo not given) is -1.56% (inactive); for `COc1ccc(C(=O)Nc2ccnn2C2CCN(C3CCC3)CC2)cc1` it is -28.9% (inactive); for `Cc1ccc(NC(=O)c2cnc(N3CCN(c4ccccn4)CC3)c3ccccc23)c(Br)c1` it is -15.2% (inactive).
Same read-out and setting: the figure for `Cc1cc(Br)cn2c(Cc3ccsc3)c(-c3ccc(F)cc3)nc12` is 6.68% (inactive).
The same measure, in the same setting: to `Cc1ccc(-n2c(C)nn(CC3CC3)c2=O)cc1` belongs 2.58% (inactive); to `Cc1ccc(C)c(CN2C(=O)c3ccccc3S(=O)c3ccc(C(=O)N4CCN(c5ccccn5)CC4)cc32)c1` (stereo not given), -18.5% (inactive).
Turning to `CC(=O)Nc1sc2c(c1-c1nc3ccccc3s1)CCN(C(C)C)C2`, the inhibition is -147% (inactive).
On the same count and under the same terms, the figure for `CCNC(=O)C1(C)CCCN(Cc2ccc3ccccc3c2Br)C1` (stereo not given) is 11% (inactive); for `Cn1c(=O)c([N+](=O)[O-])c(NCCc2ccccc2)c2ccccc21` it is 4.22% (inactive).
Same read-out and setting: the figure for `Cc1cc(C)n(-c2ccc(C(=O)Nc3ccc(S(=O)(=O)NCc4ccco4)cc3)cc2)n1` is -5.13% (inactive).

Tested on in a further assay: not listed separately
Briefly: VP16 transactivation inhibitors, counter-screen for SRC1 inhibitor project, cell-based, luminescence, high throughput (AID 588824; in the data active means inhibition above about 25%). As to conditions: cell-based VP16 transactivation luciferase luminescence; at 3.6 µM; stronger effect = higher value.
Turning to `CSc1ccc(CN2CCN(Cc3ccc([N+](=O)[O-])cc3)CC2)cc1`, the inhibition is 26.8% (active).
Still for that read-out and setting: to `Cc1c(C(=O)N2CCN(Cc3ccc4c(c3)OCO4)CC2)sc2ncnc(N3CCN(c4ccccc4)CC3)c12` belongs 19.7% (inactive); to `CCCCCCCCNc1ncnc2[nH]ncc12`, 19.6% (inactive); to `CC1Sc2n(c3ccccc3[n+]2C)N=C1c1ccccc1` (stereo not given), 11.7% (inactive).
Turning to `COc1ccc(Cl)cc1NC(=O)Nc1ccccc1C(N)=O`, the inhibition was 17.7% (inactive).
Still for that read-out and setting: to `Cc1nn(CC(=O)N2CCN(c3cccc(C(F)(F)F)c3)CC2)c(=O)c2cccn12` belongs 8.52% (inactive).
On the same count and under the same terms, the figure for `CO/N=C/C(c1ccc(Cl)nc1)S(=O)(=O)c1ccccc1` (stereo not given) is -1.73% (inactive).
Same read-out and setting: the figure for `CCCCCOc1ccc(/C=C/c2c([N+](=O)[O-])c(=O)n(C)c(=O)n2C)cc1` is 22.4% (inactive); for `CC(Oc1ccccc1)C(=O)N1CCC2(CC1)CC(=O)c1ccccc1O2` (stereo not given) it is 3.37% (inactive).
For the compound `COc1cccc(N2CC(NS(=O)(=O)c3cccnc3)CC2=O)c1` (stereo not given), the inhibition is -8.11% (inactive).
The same measure, in the same setting: to `CCOC(=O)N1CCC(Nc2ncnc3c2cnn3-c2ccc(C)cc2C)CC1` belongs 29% (active); to `O=C(CSc1ccccc1)Nc1nnc(-c2ccco2)o1`, -4.61% (inactive).
As for `O=C(CSC1=NS(=O)(=O)c2cc(Cl)ccc2N1)Nc1ccccc1C(F)(F)F`, the inhibition is -12.3% (inactive).
As to `COc1ccc2sc3c(=O)[nH]c4ccccc4c3c2c1`, the inhibition was 41.4% (active).
As for `c1ccc(Cc2nnc3sc(-c4ccncc4)nn23)cc1`, the inhibition was -1.52% (inactive).
On the same count and under the same terms, to `CCOc1cccc2cc(C(=O)N3CC(C)OC(C)C3)c(=O)oc12` (stereo not given) belongs -2.83% (inactive); to `CC(=O)c1c(C)[nH]c(C(=O)COc2ccc3ccc(=O)oc3c2)c1C`, 4.04% (inactive); to `CC(C)(C)c1ccc(-c2cc(-c3ccccc3O)[nH]n2)cc1`, -28.4% (inactive).
Same read-out and setting: the figure for `CC(=O)NCCOc1nc(N(C)C)nc(N(C)C)n1` is 0% (inactive); for `CCNc1nc(NCC)n2c(SCC(=O)Nc3ccccc3C(F)(F)F)nnc2n1` it is -1.57% (inactive).
In the case of `CC(CNC(=O)c1cc(COc2ccc3ncccc3c2)on1)c1ccccc1` (stereo not given), the inhibition was 3.38% (inactive).
On the same count and under the same terms, the figure for `CC1=C(C(=O)Nc2ccccc2C(=O)NCc2ccccc2)SCCO1` is -4.09% (inactive); for `COC(=O)C(C)Sc1nc(NCc2ccccc2)nc(N(C)C)n1` (stereo not given) it is -11.6% (inactive).
For the compound `CC1CCN(C(=O)Cn2c3ccc(F)cc3c3nc4n(c(=O)c32)CCCS4)CC1`, the inhibition is 3.44% (inactive).
On the same count and under the same terms, to `Cc1cc(=O)oc2cc(OCc3ccc(C(=O)N4CCN(c5ccc([N+](=O)[O-])cc5)CC4)cc3)ccc12` belongs -3.02% (inactive); to `O=C1NC[C@H](c2ccccc2)OC(=O)[C@@H](Cc2ccc(F)cc2)C/C=C\C[C@H]1CC(=O)N(CCO)Cc1ccccc1`, -0.29% (inactive); to `COc1ccc(CCN2C(=O)C3C4C=CC(C3C2=O)C2C(=O)N(CCc3ccc(OC)c(OC)c3)C(=O)C42)cc1OC` (stereo not given), 11.5% (inactive).
In the case of `CCOC(=O)c1c(CN(CC)CC)n(C)c2cc(Br)c(O)cc12`, the inhibition is 2.67% (inactive).
On the same count and under the same terms, to `Cc1cc(OC(C)C(=O)Nc2ccncc2)ccc1Cl` (stereo not given) belongs 7.56% (inactive); to `Cc1ccn(CC(=O)N/N=C/c2cc([N+](=O)[O-])ccc2O)n1`, 9.09% (inactive); to `O=C(CS(=O)c1ccc(F)cc1)N1CCOCC1` (stereo not given), -3.56% (inactive).
On the same count and under the same terms, the figure for `COc1ccc(C(=O)Nc2ccnn2C2CCN(C3CCC3)CC2)cc1` is -0.43% (inactive); for `Cc1ccc(NC(=O)c2cnc(N3CCN(c4ccccn4)CC3)c3ccccc23)c(Br)c1` it is 17.7% (inactive).
On the same count and under the same terms, the figure for `Cc1cc(Br)cn2c(Cc3ccsc3)c(-c3ccc(F)cc3)nc12` is -0.27% (inactive); for `Cc1ccc(-n2c(C)nn(CC3CC3)c2=O)cc1` it is -3.08% (inactive).
Consider `Cc1ccc(C)c(CN2C(=O)c3ccccc3S(=O)c3ccc(C(=O)N4CCN(c5ccccn5)CC4)cc32)c1` (stereo not given), for which the inhibition is 77.7% (active).
Same read-out and setting: the figure for `CC(=O)Nc1sc2c(c1-c1nc3ccccc3s1)CCN(C(C)C)C2` is 59.3% (active).
On the same count and under the same terms, to `CCNC(=O)C1(C)CCCN(Cc2ccc3ccccc3c2Br)C1` (stereo not given) belongs 13.3% (inactive); to `Cn1c(=O)c([N+](=O)[O-])c(NCCc2ccccc2)c2ccccc21`, 4.74% (inactive).
On the same count and under the same terms, to `Cc1cc(C)n(-c2ccc(C(=O)Nc3ccc(S(=O)(=O)NCc4ccco4)cc3)cc2)n1` belongs 24.2% (inactive).
